These results are taken from PubChem BioAssay AID2797 (The Scripps Research Institute Molecular Screening Center, 2010).

“And” between values parts separate entries of the source, which are not always exact repeats. Equal entries are not always repeated. Screen size: about 320,000 compounds; about 820 (0.26%) were called active.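 How the source made its calls: active means activation above the mean activation of all tested compounds plus 3 SD, per screening run (cut at about 20% in these data); inactive means the rest.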 The entries come from a sample that favours actives as a whole.

Vasopressin V1a receptor (Homo sapiens), sequence (P37288 whole entry, looked up): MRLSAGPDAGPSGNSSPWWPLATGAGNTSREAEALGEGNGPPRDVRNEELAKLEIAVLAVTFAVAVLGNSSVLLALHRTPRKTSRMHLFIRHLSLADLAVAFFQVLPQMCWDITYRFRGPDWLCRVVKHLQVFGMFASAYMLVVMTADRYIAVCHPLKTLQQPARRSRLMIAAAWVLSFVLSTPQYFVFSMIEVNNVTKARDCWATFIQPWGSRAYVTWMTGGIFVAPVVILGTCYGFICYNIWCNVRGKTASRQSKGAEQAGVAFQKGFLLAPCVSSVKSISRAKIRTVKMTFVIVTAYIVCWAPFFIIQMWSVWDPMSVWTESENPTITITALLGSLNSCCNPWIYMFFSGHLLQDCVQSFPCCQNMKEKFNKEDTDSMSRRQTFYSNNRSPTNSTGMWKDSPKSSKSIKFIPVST

The experiment has as its target Vasopressin V1a receptor (Homo sapiens) (UniProt P37288). The experiment can be described thus: agonists of human V1a receptor, primary screen, counter-screen for OXTR agonist project, fluorescence, CHO-V1R cells (AID 2797).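 Further: signal is peak over basal fluorescence ratio across a 100 second FLIPR read.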 The conditions noted are these: Fluo-8 calcium fluorescence, agonist mode, at 3 µM, active compounds read high, 0% DMSO, 100% 3 nM vasopressin. Background: The purpose of a counterscreen is to sort out artefacts and off-target activity.
Regarding `CC(C)CC1(C)NC(=O)N(CC(=O)Nc2ccc3c(c2)OCCO3)C1=O` (centres undefined), the activation is 1.53% (inactive).

Regarding `CCN1CCN(C(=O)CN(C)S(=O)(=O)c2ccc3ccccc3c2)CC1`, the activation is 0.47% (inactive).

For the compound `CC/C(=N\NC(=O)c1ccccc1Cl)c1ccc(Br)s1`, the activation is 0.56% (inactive).

`S=c1nccc(-c2cc(Cl)sc2Cl)[nH]1`: the activation was 0.23% (inactive).

Consider `Cc1ccc(C(=O)Nc2sc(Cc3ccc4c(c3)OCO4)c(C)c2C(N)=O)cc1`, for which the activation is -0.01% (inactive).

As for `CC1CCCC(NC(=O)c2cc(S(=O)(=O)N3CCCCC3)ccc2Cl)C1C` (centres undefined), the activation was -0.2% (inactive).

With `CCN(CC)c1ccc(C(=O)Nn2c(C)nc3ccccc3c2=O)cc1`, the activation was 6.78% (inactive).

For the compound `CCN(CC)C(CNC(=O)CSc1nnnn1-c1cccc(F)c1)c1ccco1` (centres undefined), the activation is -0.26% (inactive).

As for `COC(=O)Cc1ccc(NC(=S)NCc2ccc(Cl)cc2)cc1`, the activation is 10% (inactive).

For the compound `Cc1ccc(O)c(NC(=S)NC(=O)COc2ccc(Br)cc2)c1`, the activation is 56% (active).

In the case of `Cc1nc(C(=O)NCc2ccccc2)sc1C1(C)CC(c2cccnc2)=NO1` (centres undefined), the activation is 33.9% (active).

Consider `CCOc1ccc(C(=O)Nc2ccc(S(=O)(=O)NCC3CCCO3)cc2)cc1OCC` (centres undefined), for which the activation was 1.35% (inactive).

`O=C(C[n+]1ccc2c(c1)nnn2-c1ccccc1)c1ccc(Cl)cc1`: the activation is -1.54% (inactive).

As to `O=C(/C=C/c1ccc2c(c1)OCCO2)c1ccc(O)cc1`, the activation is 1.07% (inactive).

Turning to `CCC(Oc1ccccc1C)C(=O)Nc1ccc(S(=O)(=O)Nc2cc(C)on2)cc1` (centres undefined), the activation is -0.02% (inactive).

For the compound `CCCc1ccc(OCC(=O)NNC(=S)NC(=O)c2ccco2)cc1`, the activation is 19.5% (inactive).

As for `O=C(/C=C/c1ccc(OCc2c(F)cccc2Cl)cc1)N1CCOCC1`, the activation was 2.69% (inactive).

Consider `Cc1ccccc1NC(=O)NCC1CCN(Cc2cccc(Cl)c2)CC1`, for which the activation is 3.18% (inactive).

For `COc1cc(OC)cc(C(=O)NCC(=O)OCC(=O)NC(C)CCc2ccccc2)c1` (centres undefined), the activation was -0.08% (inactive).

`COc1ccc(NC(=O)CN(Cc2ccccc2)S(C)(=O)=O)cc1OC`: the activation was 0.58% (inactive).

As to `COC(=O)c1sc(-c2ccc(C(C)(C)C)cc2)cc1NC(=O)/C=C/C(=O)O`, the activation was 28.5% (active).

Regarding `O=C1C=CN2CCCC2CC1` (centres undefined), the activation is 0.74% (inactive).

As for `CCOC(=O)N/N=C1\CC(C)S(=O)(=O)c2ccc(Cl)cc21` (centres undefined), the activation was -1.51% (inactive).

`CCN(CC)c1ccc2oc(=O)c(C)nc2c1`: the activation is 24.3% (active).

Consider `COc1ccc(C2CC(c3cccs3)Nc3nnnn32)cc1` (centres undefined), for which the activation was 1.36% (inactive).

As to `O=C(NC(=S)Nc1ccccc1N1CCCCC1)c1ccc(F)cc1`, the activation was -0.81% (inactive).

Regarding `Cc1ccc(N(C(=O)c2snc(C(N)=O)c2N)C(C(=O)NCC2CCCO2)c2c[nH]c3ccccc23)cc1` (centres undefined), the activation was 2.4% (inactive).

Regarding `C=CCOc1cccc(C2C(C(=O)c3ccc(C)o3)=C(O)C(=O)N2c2nnc(C)s2)c1` (centres undefined), the activation was 78.1% (active).

Turning to `CCSc1nc(C)c(CCOc2cccc(C)c2)c(=O)[nH]1`, the activation was -0.28% (inactive).

For the compound `Cn1c2ccccc2c(=O)c2c(=O)n(Cc3ccco3)c(COc3ccccc3)nc21`, the activation is 2.23% (inactive).

With `COCCN(C(=O)CC1CCCCC1)c1c(N)n(CC(C)C)c(=O)[nH]c1=O`, the activation is -0.63% (inactive).

`O=C(CSc1ncnc2sccc12)N1CCN(C(=O)c2cccs2)CC1`: the activation was 1.53% (inactive).

In the case of `CCCN(CC1COc2ccccc2O1)C(=S)Nc1ccc(C)cc1` (centres undefined), the activation is -0.74% (inactive).

As to `O=C(c1ccc(Br)o1)N(c1ccccn1)C1CCCCC1`, the activation is -0.71% (inactive).

With `Oc1ccc2ccc3cccc[n+]3c2c1`, the activation was 49.5% (active).

Take `CCCCN(C(=O)c1nn(C)c(=O)c2ccccc12)c1c(N)n(CCC)c(=O)[nH]c1=O`: the activation is 0.08% (inactive).

For the compound `CCOC(=O)C1(C)NC(c2ccco2)C2C(=O)N(c3ccccc3)C(=O)C21` (centres undefined), the activation was 3.3% (inactive).

Consider `O=C(Nc1ccc(Cl)cc1)Nc1ccc(Oc2cccnc2)nc1`, for which the activation is 15.2% (inactive).

With `Fc1cccc(Cl)c1COc1ccc(-c2nnco2)cc1`, the activation was 25.1% (active).

`CCC(C(=O)Nc1ccc(C(C)C)cc1)c1ccccc1` (centres undefined): the activation is 40.7% (active).

Consider `Cc1nc(-c2ccc(Cl)cc2)sc1C1(C)CC(c2ccccc2F)=NO1` (centres undefined), for which the activation was 0.6% (inactive).

Consider `c1ccc(-c2cc3c(NCC4COc5ccccc5O4)ncnc3s2)cc1` (centres undefined), for which the activation is 1.35% (inactive).

As for `CCNC(=S)NNC(=O)Cc1ccccc1`, the activation was -0.19% (inactive).

Turning to `Cc1c(Br)cc(C(=O)N2CCCCCC2)c(C)c1C`, the activation is -1.61% (inactive).

Turning to `CCNC(=O)COc1cc(C)c(Br)c(C)c1`, the activation was 2% (inactive).

With `O=C(/C=C(O)/C=C/c1ccc(O)cc1)/C=C/c1ccc(O)cc1`, the activation is 76.2% (active).

As for `CC1(C)SC2C(NC(=O)COc3ccccc3)C(=O)N2C1C(=O)O` (centres undefined), the activation was 0.91% (inactive) and -0.17% (inactive).

For the compound `Cc1ccc(C)c(CN2CCC(CNC(=O)Nc3ccc(C)c(F)c3)CC2)c1`, the activation was 4.31% (inactive).

Take `Cc1ccc(C(=O)NCC(=O)OCc2nnc(-c3ccccc3)o2)cc1`: the activation was 1.89% (inactive).

In the case of `O=C(NCc1cccnc1)c1cc(S(=O)(=O)N2CCOCC2)c(Cl)cc1Cl`, the activation was 1.17% (inactive).

Regarding `COc1cc(NS(=O)(=O)c2ccc(NC(=S)NC(=O)c3ccccc3)cc2)nc(OC)n1`, the activation is -0.14% (inactive).

With `C=CCOCCN(C)C1=NS(=O)(=O)c2ccccc21`, the activation is -0.21% (inactive).

Regarding `CCCN(CCC)CCCNC(=O)CNC(=O)c1nn(-c2ccc(OC)cc2)c(=O)c2ccccc12`, the activation is 2.99% (inactive).

On to `Cc1ccc(CN2CCN(c3ccccc3Cl)CC2)o1`, for which the activation was -0.73% (inactive).

`CN1C(=O)c2cccc3c(N)ccc(c23)C1=O`: the activation was 133% (active).

For `CCC(C)C(=O)Nc1cc([N+](=O)[O-])ccc1Cl` (centres undefined), the activation is -0.34% (inactive).

With `CCOC(=O)N1CCN(C(=O)CSc2nc(=O)n3cccc(C)c3n2)CC1`, the activation was -0.26% (inactive).

Take `COc1ccc([C@H]2CC(=O)C=C(c3ccc(OC(F)(F)F)cc3)C2)cc1OC`: the activation is 1.96% (inactive).

For the compound `COc1ccccc1C1=CC(=O)CCC1`, the activation is -0.32% (inactive).

Consider `C[C@H](NC(=O)c1nc[nH]c1C(=O)NCC(=O)OC(C)(C)C)c1ccccc1`, for which the activation was -0.3% (inactive).

In the case of `Cc1cc(NC(=O)CCC(=O)N(CC(=O)NCC2CCCO2)c2ccccc2)no1` (centres undefined), the activation is -0.14% (inactive).

Consider `Nc1c(C(=O)c2cccs2)sc2nsc(SCCN3CCCCC3)c12`, for which the activation was 34.8% (active).

In the case of `CC1(C)S[C@@H]2[C@H](N=CN3CCCCCC3)C(=O)N2[C@H]1C(=O)O`, the activation is 21.6% (active).

As to `CCOC(=O)C1=C(CC)Nc2ccccc2N=C1NC(=O)c1cccc(S(=O)(=O)N2CCCC2)c1`, the activation was -0.11% (inactive).

`Cc1ccc(CNC(=O)c2cccc3c2C(=O)c2ccc(N4CCC(C)CC4)cc2S3(=O)=O)cc1`: the activation is 49.5% (active).

In the case of `COc1ccc(C2C=C(c3ccc(Br)cc3)Nc3nc(NS(C)(=O)=O)nn32)cc1` (centres undefined), the activation is 23.5% (active).

As to `CCCCc1nc2cc(C(=O)NCCc3cnn(C)c3)ccc2o1`, the activation is 1.32% (inactive).

On to `Cc1onc(-c2ccccc2)c1C(=O)N=C(N)c1ccc(Cl)cc1`, for which the activation is 0.22% (inactive).

`Brc1ccc(C2=CC(c3ccco3)n3ncnc3N2)cc1` (centres undefined): the activation is 9.25% (inactive).

For `O=C(N1CCCC1)C12CC3CC(C1)CC(C(=O)N1CCCC1)(C3)C2`, the activation is -0.17% (inactive).

Regarding `CCOc1ccc(Cn2nnc(C(=O)NCc3ccccc3)c2N)cc1`, the activation was 27.1% (active).

As to `CCc1c(O)cc2n(c1=O)-c1ccccc1C2(C)C`, the activation was 1.27% (inactive).

`Cc1cc2c(=O)n(CC(=O)NCC(=O)Nc3ccc(C(C)C)cc3)cnc2s1`: the activation is 0.52% (inactive).

Turning to `COc1ccc(OCCNC(=O)c2cc(C3CC3)nc3c2cnn3C(C)C)cc1`, the activation is -0.36% (inactive).

As to `CCS(=O)(=O)c1ccc(O)c(NC(=O)COc2ccc(Cl)cc2)c1`, the activation is 3.1% (inactive).

For the compound `Cc1cc(OCc2ccc(C(=O)Nc3ccc(C(=O)O)cc3)o2)ccc1Cl`, the activation was 2.11% (inactive).

Take `O=C(O)C1CCCN1C1=NS(=O)(=O)c2ccccc21` (centres undefined): the activation was -0.02% (inactive).

For `COc1ccc(C2C(C#N)=C(N)N(c3ncn[nH]3)C3=C2C(=O)CCC3)cc1` (centres undefined), the activation was 1.11% (inactive).

Consider `COc1ccccc1NC(=O)Nc1nc(CC(=O)Nc2ccccc2F)cs1`, for which the activation was -0.76% (inactive).

Take `COc1ccc(N(C(=O)c2ccc(C)cc2)S(=O)(=O)c2cccs2)cc1`: the activation was 0.59% (inactive).

Regarding `O=C1Nc2ccccc2/C1=C/c1ccnc2ccccc12`, the activation is 3.16% (inactive).

In the case of `S=C(NCC1COc2ccccc2O1)Nc1ccc(Br)cc1` (centres undefined), the activation is 5.7% (inactive).

As to `O=C(c1ccc(Cl)cc1)c1ccc(OCC(O)CN2CCCCC2)cc1` (centres undefined), the activation was 4.01% (inactive).

`CC(C)(C)NC(=O)C(=O)NCc1ccncc1`: the activation was 0% (inactive).

`Cc1ccc(NC(=S)NC(=O)c2ccc(-c3ccccc3)cc2)cc1`: the activation is 0.62% (inactive).

Turning to `COc1ccc(S(=O)(=O)NCC(c2ccc(C)cc2)N2CCN(C)CC2)cc1OC` (centres undefined), the activation was 0.61% (inactive).

Turning to `COCC(=O)N1CCc2ccc(NC(=O)c3ccccc3Cl)cc2C1`, the activation is 1.09% (inactive).

As for `COc1ccc(C(=O)NNC(=S)NC(=O)c2ccccc2[N+](=O)[O-])cc1`, the activation is -0.34% (inactive).

Consider `COc1ccc(C(=O)NC(=S)NNC(=O)c2c(-c3ccccc3)noc2C)cc1`, for which the activation was 70.5% (active).

Regarding `CCOC(=O)CC1C(=O)NCCN1c1nc2c(C)cccn2c(=O)c1/C=C1\SC(=S)N(C(C)CC)C1=O` (centres undefined), the activation was 34% (active).

As to `O=C(CN1CCN(c2cccc(Cl)c2)CC1)Nc1ccc(S(=O)(=O)N2CCOCC2)cc1`, the activation is 26.1% (active).

As for `O=C(O)c1ccc2c3c(cccc13)C(=O)N(OS(=O)(=O)c1ccccc1)C2=O`, the activation is 0.24% (inactive).

As for `Cc1nc2c(ncn2-c2ccccc2)c(=O)n1NC(=O)CN1CCCC1`, the activation is 0.46% (inactive).

For the compound `O=C(Cc1ccc(Cl)cc1)NC(=S)Nc1ccccc1O`, the activation was 47.5% (active).
